From the supplement of paper PMC12350171
Where a name gives a salt, the structure may show the parent alone. Unmarked numbers belong to inactive results.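 Rule for the calls: active = normalised median growth AUC below 0.1 of DMSO control; inactive = AUC 0.1 or higher.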

Legend:
Experiment in all cases: growth AUC normalised to DMSO control (median) (fraction of control); higher = less growth inhibition, active = hit call of the paper
Conditions in all cases: 20 µM
[1] = tested on: P. vulgatus RND KO
How it was run: (§1)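 For normalised area under the curve, growth curves were truncated at entry into stationary phase, integrated by the trapezoidal rule and divided against vehicle wells on the same plate. The curves came from strains passaged twice overnight without oxygen and then grown in mGAM in 96-well plates at a starting OD578 of 0.01. Each well held an approved-drug library compound at 20 μM with 1% DMSO, and OD578 was read hourly for 24 h in an anaerobic incubator. Values are medians of three biological replicates.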

[2] = tested on: P. vulgatus WT
How it was run: as §1

[3] = tested on: S. enterica typhimurium WT
How it was run: as §1

[4] = tested on: S. enterica typhimurium tolC KO
How it was run: as §1
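Note: active when median AUC fell below 0.1.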

SMILES	growth AUC normalised to DMSO control [1]	growth AUC normalised to DMSO control [2]	growth AUC normalised to DMSO control [3]	growth AUC normalised to DMSO control [4]
COc1ccc(-c2ccc3cc(C(=O)O)ccc3c2)cc1C12CC3CC(CC(C3)C1)C2 [Adapalene]	1.03	1	0.988	1.01
CCc1oc2ccccc2c1C(=O)c1ccc(O)cc1 [Benzarone]	0.881	0.794	1	0.858
O=C(O)CCNC(=O)c1ccccc1 [Betamipron]	1	1.04	0.998	0.807
CCCCCCOc1ccccc1C(N)=O [Exalamide]	1.01	1.04	1	0.917
CCC(=O)O[C@@H]1CC(=O)O[C@H](C)C/C=C/C=C/[C@H](O)[C@H](C)C[C@H](CC=O)[C@H](O[C@@H]2O[C@H](C)[C@@H](O[C@H]3C[C@@](C)(O)[C@@H](OC(=O)CC)[C@H](C)O3)[C@H](N(C)C)[C@H]2O)[C@H]1OC [Midecamycin]	0.00894 (active)	0.0119 (active)	0.998	0.0799 (active)
CCN1CC(CCN2CCOCC2)C(c2ccccc2)(c2ccccc2)C1=O (stereo not given) [Doxapram hydrochloride]	1.05	1.03	1.02	0.996
CC[C@@H]([C@H](C)O)n1ncn(-c2ccc(N3CCN(c4ccc(OC[C@@H]5CO[C@@](Cn6cncn6)(c6ccc(F)cc6F)C5)cc4)CC3)cc2)c1=O [Posaconazole hydrate]	0.87	0.875	1.01	0.979
COc1ccc(C(=O)CC(=O)c2ccc(C(C)(C)C)cc2)cc1 [Avobenzone]	0.939	0.911	0.992	0.976
CC(C)Oc1ccc2c(=O)c(-c3ccccc3)coc2c1 [Ipriflavone]	1.04	1.07	0.978	0.859
COc1cc(N)cn[n+]1-c1ccccc1 [Amezinium metilsulfate]	1.01	1	1	1
CCN1CCN(Cc2ccc(Nc3ncc(F)c(-c4cc(F)c5nc(C)n(C(C)C)c5c4)n3)nc2)CC1 [Abemaciclib]	0.994	0.961	1	0.909
Nc1nc(CC(=O)Nc2ccc(CCNC[C@H](O)c3ccccc3)cc2)cs1 [Mirabegron]	1	0.989	0.991	1
Cn1cc([S+](C)[O-])c(=O)c2ccc(F)cc21 (stereo not given) [Flosequinan]	1.04	1.03	0.992	0.99
C#CCN[C@@H]1CCc2ccccc21 [Rasagiline]	0.989	0.96	1	0.982
CN(C)CCc1c[nH]c2ccc(Cn3cncn3)cc12 [Rizatriptan benzoate]	1.02	1.03	1	0.994
OC[C@H]1O[C@@H](n2cnc3cncnc32)[C@H](O)[C@@H]1O [Nebularine]	0.991	0.997	1	0.997
CCCCc1ncc(/C=C(\Cc2cccs2)C(=O)O)n1Cc1ccc(C(=O)O)cc1 [Eprosartan mesylate]	1.02	1.02	1.01	1
N[C@@H](CSCCCO)C(=O)O [Fudosteine]	1	0.987	0.996	1
CN(C)c1cc(NC(=O)CNC(C)(C)C)c(O)c2c1C[C@H]1C[C@H]3[C@H](N(C)C)C(=O)C(C(N)=O)=C(O)[C@@]3(O)C(=O)C1=C2O [Tigecycline]	0.987	0.997	0.995	0.997
NCCc1c[nH]cn1 [Histamine dihydrochloride]	0.991	0.979	1	0.982
CC(C)Cc1ccc(CC(=O)O)cc1 [Ibufenac]	1.06	1.06	1.01	0.981
CN(C)C(=O)COC(=O)Cc1ccc(OC(=O)c2ccc(NC(=N)N)cc2)cc1 [Camostat mesylate]	1.02	1.03	0.997	1
CC(NN)c1ccccc1 (stereo not given) [Mebanazine]	0.898	0.871	1	0.99

SMILES	growth AUC normalised to DMSO control [1]	growth AUC normalised to DMSO control [2]	growth AUC normalised to DMSO control [3]	growth AUC normalised to DMSO control [4]
CC(C)Nc1ncccn1 [Isaxonine]	0.976	0.953	0.999	1
CCCCC1=NC2(CCCC2)C(=O)N1Cc1ccc(-c2ccccc2-c2nnn[nH]2)cc1 [Irbesartan]	0.985	1	1.01	0.987
CN1CCC[C@@H]1Cc1c[nH]c2ccc(CCS(=O)(=O)c3ccccc3)cc12 [Eletriptan]	1.04	1.05	0.987	0.958
COc1cccc2c1C(=O)c1c(O)c3c(c(O)c1C2=O)C[C@@](O)(C(=O)CO)C[C@@H]3O[C@H]1C[C@H](N)[C@@H](O)[C@H](C)O1 [Epirubicin hydrochloride]	1.02	0.961	1	0.0212 (active)
CC(C)[C@H]1CC[C@H](C(=O)N[C@H](Cc2ccccc2)C(=O)O)CC1 [Nateglinide]	0.977	0.999	0.994	0.968
CC(C)COC(=O)OCN1C(=O)CN(CCN2CC(=O)N(COC(=O)OCC(C)C)C(=O)C2)CC1=O [Sobuzoxane]	1.04	1.08	0.998	1
CCN(CC)C(=O)c1cccnc1 [Nikethamide]	0.992	1	1	1.01
COCC1=C(C(=O)OC(C)OC(=O)OC(C)C)N2C(=O)[C@@H](NC(=O)/C(=N\OC)c3csc(N)n3)[C@H]2SC1 (stereo not given in full) [Cefpodoxime proxetil]	–	–	0.853	0.338
Cc1ccc2c([nH]c(=O)c3c(=O)cc(C(=O)OCCC(C)C)oc32)c1C [Repirinast]	0.94	0.943	1.01	0.924
C[C@@H](NCCCc1cccc(C(F)(F)F)c1)c1cccc2ccccc12 [Cinacalcet hydrochloride]	1.01	1.02	1.01	0.996
CC/C=C(\C(=O)N[C@@H]1C(=O)N2C(C(=O)OCOC(=O)C(C)(C)C)=C(COC(N)=O)CS[C@H]12)c1csc(N)n1 [Cefcapene pivoxil hydrochloride monohydrate]	–	–	1.03	0.159
CC1(C)S[C@@H]2[C@H](NC(=O)[C@H](N)c3ccccc3)C(=O)N2[C@H]1C(=O)O [Ampicillin sodium salt]	–	–	0.773	0.112
CC(=O)N[C@H]1[C@H]([C@H](O)[C@H](O)CO)OC(C(=O)O)=C[C@@H]1NC(=N)N [Zanamivir]	1.06	1.1	1	1.02
CCCSc1nc(N[C@@H]2C[C@H]2c2ccc(F)c(F)c2)c2nnn([C@@H]3C[C@H](OCCO)[C@@H](O)[C@H]3O)c2n1 [Ticagrelor]	0.786	0.544	1.03	0.899
Cc1cn(-c2cc(NC(=O)c3ccc(C)c(Nc4nccc(-c5cccnc5)n4)c3)cc(C(F)(F)F)c2)cn1 [Nilotinib]	1.03	1.05	0.994	0.984
Cc1ccnc2c1NC(=O)c1cccnc1N2C1CC1 [Nevirapine]	0.995	1.01	1	1
COc1ccnc(C[S+]([O-])c2nc3cc(OC(F)F)ccc3[nH]2)c1OC (stereo not given) [Pantoprazole sodium]	0.991	0.998	1.01	0.937
CCN1/C(=C/C=C/C=C/c2sc3ccccc3[n+]2CC)Sc2ccccc21 [Dithiazanine iodide]	–	1.02	1	0.695
N=c1ccn2c(n1)O[C@H]1[C@H](O)[C@@H](CO)O[C@H]12 [Ancitabine hydrochloride]	0.971	0.978	1.01	0.991
CC(C)Cc1ccc(C(C)C(=O)OCc2ccccn2)cc1 (stereo not given) [Ibuprofen Piconol]	1	1.05	0.999	0.875
CO/N=C(\C(=O)N[C@@H]1C(=O)N2C(C(=O)[O-])=C(C[n+]3ccn4ncccc43)CS[C@H]12)c1nsc(N)n1 [Cefozopran hydrochloride]	–	0.128	0.0996 (active)	0.1
Oc1c(Cl)cc(Cl)cc1Sc1cc(Cl)cc(Cl)c1O [Bithionol]	0.0149 (active)	0.0115 (active)	0.991	0.0167 (active)
COC(=O)[C@H](c1ccccc1Cl)N1CCc2sccc2C1 [Clopidogrel]	0.999	0.996	1	0.914

SMILES	growth AUC normalised to DMSO control [1]	growth AUC normalised to DMSO control [2]	growth AUC normalised to DMSO control [3]	growth AUC normalised to DMSO control [4]
C[C@]12CCC3=C4CCC(=O)C=C4CC[C@H]3[C@@H]1CC[C@@]2(O)CC#N [Dienogest]	1.03	1.04	1.02	1.02
CCOc1ccc(NC(=O)CC(C)O)cc1 (stereo not given) [Bucetin]	0.981	0.981	1	0.992
Cc1ccc2c(Cl)cc(Cl)c(O)c2n1 [Chlorquinaldol]	0.0174 (active)	0.014 (active)	0.982	0.371
CC#CCn1c(N2CCC[C@@H](N)C2)nc2c1c(=O)n(Cc1nc(C)c3ccccc3n1)c(=O)n2C [Linagliptin]	0.987	1.02	1	0.98
NC(=O)c1cc[n+](CC2=C(C(=O)O)N3C(=O)[C@@H](NC(=O)C(c4ccccc4)S(=O)(=O)[O-])[C@H]3SC2)cc1 (stereo not given in full) [Cefsulodin Sodium Salt Hydrate]	–	–	0.995	0.986
CC(=O)Nc1c(I)c(NC(C)=O)c(I)c(C(=O)O)c1I [Diatrizoic acid dihydrate]	0.922	0.995	0.998	0.995
CN(C)c1ccc2nc3ccc(=[N+](C)C)cc-3sc2c1 [Methylene blue]	1	1.02	0.98	0.862
CCCCC(=O)N(Cc1ccc(-c2ccccc2-c2nnn[nH]2)cc1)[C@H](C(=O)O)C(C)C [Valsartan]	1.04	1.02	1.02	1.02
O=C(O)CNC(=O)c1ccccc1 [Hippuric acid]	1.1	1.05	1.01	1.02
OC[C@H]1O[C@H](O[C@H]2O[C@H](CO)[C@@H](O)[C@H](O)[C@H]2O)[C@H](O)[C@@H](O)[C@@H]1O [Trehalose dihydrate]	1	1	1.01	1.01
CO/N=C(\C(=O)N[C@@H]1C(=O)N2C(C(=O)OCOC(=O)C(C)(C)C)=C(/C=C\c3scnc3C)CS[C@H]12)c1csc(N)n1 [Cefditoren Pivoxil]	–	–	0.905	0.387
COc1cc(NS(=O)(=O)c2ccc(N)cc2)ncn1 [Sulfamonomethoxine]	1.02	0.976	0.955	0.974
CO/N=C(\C(=O)N[C@@H]1C(=O)N2C(C(=O)OC(C)OC(C)=O)=C(COC(N)=O)CS[C@H]12)c1ccco1 (stereo not given in full) [Cefuroxime axetil]	–	0.664	1.1	–
CC(=O)[C@@]12O[C@](C)(c3ccccc3)O[C@@H]1C[C@H]1[C@@H]3CCC4=CC(=O)CC[C@]4(C)[C@H]3CC[C@@]12C [Algestone acetophenide]	0.955	0.983	1	0.993
Nc1nc(/C(=C/CC(=O)O)C(=O)N[C@@H]2C(=O)N3C(C(=O)O)=CCS[C@H]23)cs1 [Ceftibuten]	–	0.58	0.746	–
Cn1nnnc1SCC1=C(C(=O)O)N2C(=O)[C@@H](NC(=O)[C@H](O)c3ccccc3)[C@H]2SC1 [Cefamandole sodium salt]	0.204	–	0.0103 (active)	0.00496 (active)
O=C1c2c(O)ccc(O)c2C(=O)c2c(NCCNCCO)ccc(NCCNCCO)c21 [Mitoxantrone dihydrochloride]	1.11	1.04	1	0.999
CCCCS(=O)(=O)N[C@@H](Cc1ccc(OCCCCC2CCNCC2)cc1)C(=O)O [Tirofiban hydrochloride]	0.994	0.99	0.989	0.964
O=P(O)(O)C(O)(Cc1cccnc1)P(=O)(O)O [Risedronic acid monohydrate]	0.976	0.999	1.01	1
N[C@@H]1CCCCN(c2c(F)cc3c(=O)c(C(=O)O)cn(C4CC4)c3c2Cl)C1 [Besifloxacin hydrochloride]	0.0164 (active)	0.0175 (active)	0.00618 (active)	0.00833 (active)
COc1cccc(OC)c1C(=O)N[C@@H]1C(=O)N2[C@@H]1SC(C)(C)[C@@H]2C(=O)O [Methicillin sodium]	–	0.708	0.99	0.482
